Results from PMC7826789 (International Journal of Molecular Sciences, 2021).

Columns and labels:
Conditions in all cases: Compound Concentration (nM):1000
[1] = test system: STK33
[2] = test system: STK35
[3] = test system: STK36
[4] = test system: STK39
[5] = test system: SYK
[6] = test system: SgK110
[7] = test system: T1, TAK1
T1 construct: gene MAP3K7

[8] = test system: TAOK1
[9] = test system: TAOK2
[10] = test system: TAOK3
[11] = test system: TBK1
[12] = test system: TEC
[13] = test system: TESK1
[14] = test system: TGFBR1
[15] = test system: TGFBR2
[16] = test system: TIE1
[17] = test system: T2, TIE2
T2 construct: gene TEK

[18] = test system: TLK1
[19] = test system: TLK2
[20] = test system: TNIK
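Note: KINOMEscan scanMAX binding as percent activity remaining versus control; lower means stronger binding.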

Structure (SMILES) | Percent Control [1] [%] | Percent Control [2] [%] | Percent Control [3] [%] | Percent Control [4] [%] | Percent Control [5] [%] | Percent Control [6] [%] | Percent Control [7] [%] | Percent Control [8] [%] | Percent Control [9] [%] | Percent Control [10] [%] | Percent Control [11] [%] | Percent Control [12] [%] | Percent Control [13] [%] | Percent Control [14] [%] | Percent Control [15] [%] | Percent Control [16] [%] | Percent Control [17] [%] | Percent Control [18] [%] | Percent Control [19] [%] | Percent Control [20] [%]
COc1ccccc1-c1cc(/C=C2\C(=O)Nc3ncc(Br)cc32)cc(Br)c1O [GW442130X] | 100 | 100 | 100 | 67 | 100 | 100 | 81 | 93 | 100 | 89 | 100 | 100 | 100 | 100 | 87 | 100 | 95 | 100 | 100 | 71
C/C(Nc1ccc(S(N)(=O)=O)cc1)=C1/C(=O)Nc2ccccc21 [GW335962X] | 92 | 95 | 98 | 64 | 94 | 100 | 70 | 81 | 92 | 94 | 75 | 100 | 100 | 88 | 100 | 100 | 100 | 94 | 65 | 18
NS(=O)(=O)c1ccc(Nc2ncc(-c3ccccc3)o2)cc1 [GW572399X] | 100 | 100 | 100 | 100 | 93 | 100 | 100 | 72 | 97 | 86 | 100 | 99 | 100 | 100 | 100 | 100 | 100 | 63 | 47 | 52
COc1ccc(COc2ccc(Cc3cnc(N)nc3N)cc2OC)cc1 [GW632580X] | 100 | 100 | 74 | 91 | 100 | 100 | 97 | 100 | 100 | 100 | 99 | 100 | 99 | 100 | 100 | 100 | 100 | 92 | 100 | 100
Cl.c1ccc(Cc2nc3ccc(Nc4ncnc5ccccc45)cc3[nH]2)cc1 [GR269666A] | 97 | 100 | 100 | 100 | 100 | 100 | 100 | 100 | 100 | 100 | 100 | 100 | 100 | 100 | 100 | 100 | 100 | 100 | 100 | 100
CN(C)c1cc2c(Nc3ccc4c(cnn4Cc4ccccc4)c3)ncnc2cn1 [GW282974X] | 84 | 100 | 100 | 95 | 100 | 100 | 93 | 92 | 86 | 100 | 55 | 84 | 87 | 100 | 100 | 100 | 100 | 78 | 80 | 100
Cl.O=C(Nc1ccc(Oc2ccc3[nH]c(NC(=O)c4ccco4)nc3c2)cc1)Nc1cc(C(F)(F)F)ccc1F [GW683134A] | 9.8 | 81 | 100 | 100 | 100 | 100 | 9.1 | 100 | 97 | 100 | 100 | 100 | 71 | 91 | 89 | 1.1 | 1.9 | 100 | 77 | 100
CC1=C(C(=O)Nc2ccc3[nH]ncc3c2)C(c2ccc3ccccc3c2)CC(=O)N1 (centres unmarked) [GSK270822A] | 95 | 99 | 100 | 71 | 74 | 100 | 81 | 76 | 96 | 93 | 81 | 90 | 99 | 85 | 100 | 80 | 96 | 89 | 100 | 85
NS(=O)(=O)c1ccc(N/N=C2\C(=O)Nc3ccc(C(=O)NCc4ccncc4)cc32)cc1 [GW300657X] | 87 | 93 | 97 | 74 | 73 | 100 | 29 | 84 | 99 | 100 | 33 | 100 | 100 | 100 | 100 | 85 | 100 | 71 | 75 | 82
COc1ccc2[nH]c3c4[nH]c5ccc(OC)cc5c4c4c(c3c2c1)C(=O)NC4=O [GW296115X] | 33 | 80 | 70 | 100 | 73 | 100 | 20 | 100 | 96 | 96 | 59 | 88 | 90 | 100 | 100 | 100 | 100 | 100 | 95 | 3
